This is an account of results in article PMC5540273 (PLoS ONE, 2017).
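Further: KINOMEscan kinase panel screen.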

The experiment has as its system CDC2L2. As to conditions: concentration: 1 μM, replicates: in singlicate; n = 1.
Consider `Cc1ccc(NC(=O)Nc2ccc(Cl)c(C(F)(F)F)c2)cc1-c1ccc(C(=O)Nc2ccncc2)cc1` [GSK1398470], for which the “%Inh” value amounted to 20%. Under `FC(F)(F)c1ccccc1-c1cc(-c2c[nH]nc2-c2ccccn2)ccn1` [GW679396] stands 0%. In the case of `COC(=O)c1cccc(NC(=O)NC2CCN(c3ccnc(Nc4ccc(F)cc4)n3)C2)c1` (stereo not shown) [GSK1379725] it was 0%; in that of `Fc1ccc(-c2nn3cccc(F)c3c2-c2ccncc2)cc1` [GW475620], 0%. Under `Cc1ccc(NC(=O)Nc2ccc(Cl)cc2)cc1-c1ccc(C(=O)Nc2ccncc2)cc1` [GSK1398472] stands 13%; under `COC(=O)C(Cc1ccccc1)NC(=O)NC1CCN(c2ccnc(Nc3ccc(F)cc3)n2)C1` (stereo not shown) [GSK1379714], 18%. Regarding `COc1ccc(Nc2nccc(NCCNC(=O)Nc3cc(C)ccc3C)n2)cc1` [GSK1379899], the “%Inh” value is 0%.

Turning to `Fc1ccc(-c2nc3n(c2-c2ccncc2)CCS3)cc1` [GI98581], the “%Inh” value came out at 0%.

Regarding `CC(=O)c1cccc(NC(=O)NC2CCN(c3ccnc(Nc4ccc(F)cc4)n3)C2)c1` (stereo not shown) [GSK1379710], the “%Inh” value is 17%. In the case of `Cc1ccc(-c2nc(Nc3ccncc3)c3ccccc3n2)s1` [GSK189015] it was 17%; in that of `O=c1cc(N2CCOCC2)nc2n(Cc3cccc(Cl)c3Cl)c3ccccc3n12` [GSK2299009], 11%; in that of `Cc1ccccc1Cn1ccn2c(=O)cc(N3CCOCC3)nc12` [GSK2269905], 0%. Under `O=C(Nc1n[nH]c2nc(-c3cccs3)c(Br)cc12)C1CCCC1` [SB-743341] stands 0%.
